p53ts 32C kill = kills p53ts cells at the permissive temperature; H1299-p53A138V at 32C, ATP luminescence viability, 24 h; Potency, µM (titrated, usually from 46.1 µM), inactives show at the highest dose activity change, negative = cytotoxicity, most hits filed as cytotoxic; hit rate 0.93% among 130,000; AID 924;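 also: potency is read from the fitted curve at half-maximal effect; 0% = DMSO and -100% = full killing by reference compound; nearly all actives have a fitted effect of over 55% in size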
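Cells: H1299 p53ts (A138V), 600/well, pre-incubated 16–30 h at 37C. Cpd up to 46 uM, 24 h, 32C. Readout: ATPlite luminescence, 20 min RT. Normalization: DMSO vs tamoxifen 100 uM. AC50 by Hill equation.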
HBB splicing = hemoglobin beta splicing modulation; hit rate 0.06% among 65,000; Potency, µM (doses to about 46.1 µM), for the others: at the highest dose activation, actives largely listed as activators; AID 925; HBB splicing reporter cell assay, activation; EGFP reporter with mutant IVS2-654 intron; response scale: normalised to 500 nM splice-correcting PNA; also: potency is read from the fitted curve at half-maximal effect; 0% is about no effect
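HeLa cells stably expressing EGFP interrupted by mutant beta-globin intron 2 (IVS2-654), 500/well in 2% FCS. Treated with compound for 2 days at 37C. Splicing correction scored as total well GFP intensity (488 nm excitation, 500-520 nm emission); 500 nM antisense PNA served as control.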
GFP derepression = derepresses silenced GFP locus in mouse C127i cells; Potency, µM (top dose mostly 46.1 µM), for inactives: top-dose GFP derepression (activation); hit rate 0.09% among 68,000; mouse C127i GFP locus derepression, cytometry, 30 h; AID 597; also: % of control where 0% means no effect
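Derepression screen: silenced CMV-GFP reporter in murine C127i cells, 30 h compound incubation at 37 C, washed cells imaged by laser-scanning cytometer to enumerate GFP-expressing objects of 20 to 120 um.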
p53ts 39C kill = p53ts cell cytotoxicity, nonpermissive temperature. H1299-p53A138V viability at 39C, ATP luminescence, 24 h. Potency, µM (highest dose often 46.1 µM), for the others: at the highest dose activity change, negative = cell killing, usual class: cytotoxic. hit rate 1.5% among 130,000. AID 902; also: potency is read from the fitted curve at half-maximal effect; % is scaled to controls: 0 for no effect and ±100 for the full control effect; nearly all actives have a fitted effect of over 55% in size
Imprint erasure = inducers of genomic imprint erasure in mouse ES cells; mouse ES Peg3-LacZ reporter, beta-gal luminescence, 40 h; Potency, µM (top dose mostly 60.7 µM), for inactives: at the highest dose activity change, positive = activation, most hits filed as activators; hit rate 0.02% among 110,000; AID 1948; also: potency is read from the fitted curve at half-maximal effect
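Readout: BetaGlo luminescence (5 min, room temp) for LacZ from the normally silent maternal Peg3 allele in female Peg3LacZ-Neo ES cells. Cells 300/well, 40 h, 37C, 5% CO2. Data normalized per plate to negative controls.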
UbGFP stabilizer = proteasome inhibitors stabilizing ubiquitin-GFP reporter; Ubiquitin-GFP reporter cells, proteasome inhibition, GFP fluorescence; response scale: untreated = 0%, 10 µM MG-132 = 100%; Potency, µM (top dose mostly 45.9 µM), for the others: top-dose activation (GFP accumulation), usual class: activators; 67,000 tested, under 10 active; AID 526; active = well fitted activation curve with a large enough effect, not every such curve was filed as active; inconclusive = small, poorly fitted or top-dose-only effect, or another doubt; inactive = no such curve, though single readings can be large or run the other way; also: potency is read from the fitted curve at half-maximal effect
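U2OS cells expressing ubiquitin(G76V)-GFP, seeded overnight in 0.5% FBS medium, then treated 4 hr at 37 C across 46 uM to 2.9 nM. GFP-positive cells counted by laser cytometry (488 ex/515 em); %activity scaled between basal and 10 uM MG-132.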
The depositor's hits bear a star; ! = not active in a repeat; [ ] = dose if it differs, or a comment. Only some compounds are listed: those with a hit (about 1.6% of all), similar ones and a draw of the others. Unless noted, calls follow the shape of the dose curve; as a rule, active = well fitted curve in the direction sought with a large enough effect; inconclusive = small, poorly fitted or top-dose-only effect, or another doubt; inactive = no such curve, though single readings can be large; an effect the other way counts as inactive or inconclusive.

For COc1cccc(Nc2ncc3nc(-c4cccs4)c(=O)n(Cc4cccs4)c3n2)c1 the results were p53ts 32C kill -16.7%, HBB splicing 12.6µM*, GFP derepression -0.5%[9.22 µM], p53ts 39C kill -17.0%, Imprint erasure -3.0% and UbGFP stabilizer 1.8%.
COc1cc(SC)ccc1C(=O)Nc1ccc2c(c1)OCCO2 was read as p53ts 32C kill 10µM*, HBB splicing -1.3%, GFP derepression 2.5%, p53ts 39C kill 12.6µM*, Imprint erasure -73.6% and UbGFP stabilizer 6.2%.
Screening Brc1ccccc1-c1nc(-c2ccccc2)no1 returned p53ts 32C kill 12.6µM*, HBB splicing 3.0%[0.0738 µM], GFP derepression -1.6%, p53ts 39C kill inconclusive, Imprint erasure -68.1% and UbGFP stabilizer 15.1%[9.17 µM].
CC/C(=C(\c1ccccc1)c1ccc(OCCN(C)C)cc1)c1ccccc1 was read as p53ts 32C kill 31.6µM*!, HBB splicing -1.0%, GFP derepression -1.4%, p53ts 39C kill 31.6µM*!, Imprint erasure -15.3% and UbGFP stabilizer -1.3%.
`O=C(COc1ccccc1Cl)Nc1nc2c(s1)CCCC2` gave p53ts 32C kill -14.9%, p53ts 39C kill -18.3% and Imprint erasure -13.9%[10.9 µM].
`CCOc1ccc(-c2nnc(-c3ccco3)o2)cc1OCC` gave p53ts 32C kill 0.2%, HBB splicing 0.0%[57.5 µM], GFP derepression 5.7%, p53ts 39C kill -10.7%, Imprint erasure 5.1% and UbGFP stabilizer -1.9%.
For Cc1cccc(NC(=O)CN2C(=O)C3(SCC(=O)N3c3ccccc3)c3ccccc32)c1 (stereo unspecified) the results were p53ts 32C kill -1.9%, p53ts 39C kill 12.7% and Imprint erasure -10.5%[10.9 µM].
Cc1cccc(S(=O)(=O)c2cn(Cc3ccccc3)c3cc(N4CCCCC4)c(F)cc3c2=O)c1 was read as p53ts 32C kill 11.9%.
`COc1ccc(/C=C\C(=O)Nc2ccccc2C(=O)O)cc1OC` gave p53ts 32C kill 15.8µM*, HBB splicing 1.5%, GFP derepression 0.9%, p53ts 39C kill 12.6µM*, Imprint erasure -65.6% and UbGFP stabilizer -2.2%.
Screening COc1ccc(C(=O)Nc2nc(C)c(C(=O)N(C)C)s2)cc1OC returned p53ts 32C kill 12.6µM*, HBB splicing 0.2%, GFP derepression 4.0%, p53ts 39C kill -20.0%, Imprint erasure -46.4% and UbGFP stabilizer 2.4%.
For CCN(Cc1ccccc1)C(=O)Cn1c(=O)n(-c2ccc(Cl)c(Cl)c2)c(=O)c2c(C)c(C(=O)N(C)C)sc21 the results were p53ts 32C kill 6.5%, p53ts 39C kill -12.2% and Imprint erasure -3.6%[10.9 µM].
`O=C(N/N=C/c1ccc(O)cc1O)c1cc(-c2ccccc2)n[nH]1` gave p53ts 32C kill -15.9% and p53ts 39C kill 10µM*.
Screening C=CCn1c(/N=C/c2ccc(N(C)C)cc2)nc2ccccc21 returned p53ts 32C kill 10.4%, HBB splicing 0.7%, GFP derepression -1.2%, p53ts 39C kill -5.7%, Imprint erasure -9.8% and UbGFP stabilizer 8.0%.
For O=C(COc1ccccc1C(=O)c1cnn(-c2ccccc2)c1)Nc1ccccc1 the results were p53ts 32C kill 11.2µM* and p53ts 39C kill inconclusive.
CCNc1ncc2nc(-c3cccs3)c(=O)n(-c3ccccc3)c2n1 was read as p53ts 32C kill 2.1%, HBB splicing 12.6µM*, GFP derepression 8.1%[9.22 µM], p53ts 39C kill -6.6%, Imprint erasure inconclusive and UbGFP stabilizer inconclusive.
Screening Cc1cccc(OCC(=O)Nc2ccc3c(c2)OCCO3)c1 returned p53ts 32C kill 10µM*, HBB splicing -0.2%, GFP derepression -2.9%, p53ts 39C kill inconclusive, Imprint erasure -6.6% and UbGFP stabilizer 0.0%.
For Cc1ccc(-c2nc(-c3ccccc3)no2)c(Cl)c1 the results were p53ts 32C kill 5.01µM*, HBB splicing -1.4%, GFP derepression -3.9%, p53ts 39C kill 7.94µM*, Imprint erasure -81.5% and UbGFP stabilizer 2.6%.
Screening O=C(/C=C/N1CCOCC1)c1cc2ccccc2o1 returned p53ts 32C kill 12.6µM*, HBB splicing 2.1%, GFP derepression 3.6%, p53ts 39C kill inconclusive, Imprint erasure -40.8% and UbGFP stabilizer -4.3%.
Screening CC1=C(C(=O)Nc2ccccc2C)C(c2ccccn2)n2nc(SCc3ccccc3F)nc2N1 (stereo unspecified) returned p53ts 32C kill -14.4%, p53ts 39C kill 6.31µM* and Imprint erasure 1.7%[10.9 µM].
Screening COc1ccc(N2CCN(C(=O)c3cccc(NC(=O)c4nsc5ccccc45)c3)CC2)cc1 returned p53ts 32C kill inconclusive, p53ts 39C kill inconclusive and Imprint erasure -9.8%[10.9 µM].
`CC1=C(C(N)=O)C(c2ccc(C(C)C)cc2)n2nc(SCc3ccccc3)nc2N1` (stereo unspecified) gave p53ts 32C kill 0.2%, p53ts 39C kill 13.0% and Imprint erasure -5.2%[10.9 µM].
O=C(CSc1nnc(-c2ccccc2)o1)Nc1ccccc1F was read as p53ts 32C kill 12.6µM*, HBB splicing -0.6%, GFP derepression -2.3%, p53ts 39C kill 10µM*, Imprint erasure -92.9% and UbGFP stabilizer -2.9%.
For COc1ccc(Cl)cc1C(=O)Nc1ccc2c(c1)OCO2 the results were p53ts 32C kill inconclusive, HBB splicing -0.3%, GFP derepression 1.6%, p53ts 39C kill inconclusive, Imprint erasure -15.1% and UbGFP stabilizer -3.9%.
Screening COc1ccc2oc(=O)c(-c3nc4ccc(C)cc4[nH]3)cc2c1 returned p53ts 32C kill -15.2%, p53ts 39C kill inconclusive and Imprint erasure -16.8%[10.9 µM].
C=CCn1c(NC(=O)c2ccccc2)c(C#N)c2nc3ccccc3nc21 was read as p53ts 32C kill -5.6%, HBB splicing 25.1µM*, GFP derepression 9.3%, p53ts 39C kill -13.1%, Imprint erasure -6.2% and UbGFP stabilizer -2.9%.
Screening CCc1ccc(NS(=O)(=O)c2cc(-c3cnc(C4CC4)o3)ccc2C)cc1 returned p53ts 32C kill 31.4%, p53ts 39C kill 20µM* and Imprint erasure 14.9%[10.9 µM].
For Cc1ccc(/C=C/c2nc3ccccc3[nH]2)cc1 the results were p53ts 32C kill 0.501µM*, p53ts 39C kill 0.501µM* and Imprint erasure -90.8%[10.9 µM].
COc1ccccc1NC(=O)C1=C(C)Nc2nc(SCc3ccccc3F)nn2C1c1ccncc1 (stereo unspecified) was read as p53ts 32C kill 1.1%, p53ts 39C kill -15.1% and Imprint erasure 5.9%[10.9 µM].
For CN(C)C(=O)CSc1cccc2cccnc12 the results were p53ts 32C kill -0.4%, HBB splicing -0.7%, GFP derepression inconclusive, p53ts 39C kill -2.3%, Imprint erasure -26.2% and UbGFP stabilizer -2.7%.
`Nc1ccc2c3c(cccc13)CC2` gave GFP derepression 12.6µM*.
`CS(=O)(=O)c1cccc(-c2nnc(NC(=O)c3ccc4c(c3)OCCO4)o2)c1` gave p53ts 32C kill 4.7%, p53ts 39C kill 1.6% and Imprint erasure -7.7%[10.9 µM].
CCN(CC)S(=O)(=O)c1ccc2c(c1)c(=O)c(C(=O)NCc1ccccc1Cl)cn2C was read as p53ts 32C kill inconclusive, p53ts 39C kill 6.31µM* and Imprint erasure 27.7%[10.9 µM].

Bioassay records from PubChem BioAssay.
